We go through eight molecules from PubChem BioAssay (NCI).

About 83,000 compounds went through this panel and 20% of them were active in at least one assay; those are over-represented in the sample as a whole.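 Results are percent growth after 48 hours of single-concentration exposure. 100 means growth as in untreated cells, lower positive values show inhibition; negative values down to -100 show cell death.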 Values without a mark were called inactive. Calls of active or inactive are those of the source. The calls were made as follows: active = growth percent below 10; inactive = the rest.

Some test systems named below: SK-MEL-2 melanoma; EKVX NSCLC; SN12C renal; UO-31 renal; ACHN renal; CAKI-1 renal; A498 renal; CCRF-CEM leukemia; MOLT-4 leukemia; SR leukemia; RPMI-8226 leukemia; OVCAR-8 ovarian; OVCAR-5 ovarian; OVCAR-4 ovarian; SK-OV-3 ovarian; IGROV1 ovarian; OVCAR-3 ovarian; HS 578T breast; NCI/ADR-RES ovarian.
What all share (test): NCI-60 one-dose screen, 48 h (100 = growth as untreated, 0 = no growth, -100 = all killed)
Holding throughout (details): 10 µM

On to `CC(C)N(CCOc1ccc(-c2nc3sccn3c2-c2ccnc(S(C)(=O)=O)n2)cc1)C(C)C`, for which the growth in the assay on SK-MEL-2 melanoma was 106%; with EKVX NSCLC, 87.6%; in the assay with SN12C renal it was 87.8%; with UO-31 renal, 70%; with ACHN renal, 101%; in the assay on CAKI-1 renal, 84.2%. The growth in the assay with A498 renal was 60.3%; in the assay on CCRF-CEM leukemia, 76.4%; in the assay on MOLT-4 leukemia, 52.4%; in the assay on SR leukemia it was 74.4%; in the assay on RPMI-8226 leukemia, 71.2%; in the assay on OVCAR-8 ovarian, 90.6%. In addition, the growth is 104% with OVCAR-5 ovarian; 72% in the assay with OVCAR-4 ovarian; 90.3% with SK-OV-3 ovarian; 96.2% in the assay on IGROV1 ovarian; 72.8% in the assay with OVCAR-3 ovarian; 76.6% in the assay with HS 578T breast. Further, in the assay with NCI/ADR-RES ovarian, the growth was 89.2%.
Consider `NC1=NC(c2ccccc2)C2=C(N1)/C(=C/c1ccccc1)CCC2` (stereo unspecified), for which the growth with SK-MEL-2 melanoma was 87.1%; in the assay with EKVX NSCLC, 95%; in the assay with SN12C renal it was 91.6%; in the assay on UO-31 renal, 70.5%; in the assay on ACHN renal it was 108%; with CAKI-1 renal it was 93.8%. The growth is 75% with A498 renal; 91% in the assay with CCRF-CEM leukemia; 77.8% with MOLT-4 leukemia; 46% in the assay on SR leukemia; -7.58% (active) in the assay with RPMI-8226 leukemia; 80% in the assay on OVCAR-8 ovarian. Also, the growth in the assay with OVCAR-5 ovarian is 106%; in the assay on OVCAR-4 ovarian, 81.3%; with SK-OV-3 ovarian, 74%; in the assay with IGROV1 ovarian, 100%; in the assay on OVCAR-3 ovarian it was 81.6%; in the assay on HS 578T breast, 88.5%. In addition, in the assay with NCI/ADR-RES ovarian, the growth is 95.8%.
For `Cc1c2c(nn1C(=O)c1nn(-c3ccc(Cl)cc3)cc1O)-c1ccccc1CC2`, the growth in the assay on SK-MEL-2 melanoma was 0.774% (active); with EKVX NSCLC it was 6.22% (active); in the assay on SN12C renal, 29.2%; in the assay with UO-31 renal, 10.3%; in the assay on ACHN renal it was 16.7%; in the assay with CAKI-1 renal, -25.5% (active). In addition, the growth is 80.5% in the assay on A498 renal; -7.92% (active) with CCRF-CEM leukemia; -1.46% (active) with MOLT-4 leukemia; -39.9% (active) with SR leukemia; -35.3% (active) with RPMI-8226 leukemia; 6.41% (active) in the assay on OVCAR-8 ovarian. Also, the growth in the assay with OVCAR-5 ovarian was 40.8%; in the assay with OVCAR-4 ovarian, 15.6%; in the assay with SK-OV-3 ovarian, 13%; with IGROV1 ovarian, 17.8%; in the assay with OVCAR-3 ovarian, -3.9% (active); with HS 578T breast it was 71.5%. Also, the growth with NCI/ADR-RES ovarian is 6% (active).
On to `COc1cc2cc(Oc3ccc(NC(=O)c4cccc(C(F)(F)F)c4)cc3)c(C)nc2cc1OC`, for which the growth with SK-MEL-2 melanoma was 38.8%; with EKVX NSCLC, 18.6%; with SN12C renal, 36.9%; in the assay with UO-31 renal it was 22.8%; with ACHN renal it was 33.9%; in the assay on CAKI-1 renal, 13.3%. In addition, the growth with A498 renal is 0.391% (active); in the assay on CCRF-CEM leukemia, 25.9%; with MOLT-4 leukemia it was 28.4%; with SR leukemia, 28%; in the assay on RPMI-8226 leukemia it was 17.5%; in the assay with OVCAR-8 ovarian, 42.5%. For the same molecule, the growth in the assay with OVCAR-5 ovarian is 70.2%; in the assay with OVCAR-4 ovarian, 43.2%; in the assay on SK-OV-3 ovarian it was 23.4%; in the assay with IGROV1 ovarian, 36.1%; with OVCAR-3 ovarian, 15%; in the assay with NCI/ADR-RES ovarian it was 26%.
Turning to `CS(=O)(=O)c1nccc(-c2c(-c3cccc(O)c3)nc3sccn23)n1`, the growth in the assay with SK-MEL-2 melanoma was 107%; in the assay on EKVX NSCLC, 88.7%; in the assay with SN12C renal it was 91%; in the assay on UO-31 renal it was 66.5%; with ACHN renal it was 86.2%; in the assay on CAKI-1 renal it was 95.5%. Moreover, the growth in the assay with A498 renal is 70.5%; in the assay with CCRF-CEM leukemia, 90%; with MOLT-4 leukemia, 93%; with SR leukemia it was 72.4%; with RPMI-8226 leukemia it was 91.5%; in the assay on OVCAR-8 ovarian it was 94.9%. Also, the growth in the assay on OVCAR-5 ovarian was 99.3%; in the assay with OVCAR-4 ovarian, 78.2%; in the assay with SK-OV-3 ovarian, 95.6%; in the assay with IGROV1 ovarian it was 117%; with OVCAR-3 ovarian, 97%; in the assay with HS 578T breast, 93%. Besides, the growth in the assay with NCI/ADR-RES ovarian was 101%.
Consider `Nc1ncc(-c2cnn(C3CCNCC3)c2)cc1-c1nc2ccccc2o1`, for which the growth with SK-MEL-2 melanoma is 22.1%; in the assay on EKVX NSCLC, 85.3%; in the assay with SN12C renal, 14.1%; with UO-31 renal, -17.7% (active); in the assay with ACHN renal, 21.9%; with CAKI-1 renal, 68.3%. Besides, the growth is 36.4% with A498 renal; -53.7% (active) with CCRF-CEM leukemia; -35.7% (active) with MOLT-4 leukemia; -74.7% (active) in the assay on SR leukemia; -56% (active) in the assay on RPMI-8226 leukemia; 9.55% (active) in the assay on OVCAR-8 ovarian. Further, the growth in the assay with OVCAR-5 ovarian is 34.6%; with OVCAR-4 ovarian, 35.8%; with SK-OV-3 ovarian it was 3.49% (active); in the assay with IGROV1 ovarian it was -14.5% (active); with OVCAR-3 ovarian, -62.4% (active); in the assay on HS 578T breast it was -14.7% (active). Moreover, in the assay with NCI/ADR-RES ovarian, the growth is 42.8%.
Take `COc1cc(C2CC(c3ccccc3)=NN2C(C)=O)cc(OC)c1OC` (stereo unspecified): the growth in the assay on SK-MEL-2 melanoma is 47.6%; in the assay with EKVX NSCLC, 51%; in the assay on SN12C renal it was 63.5%; in the assay with UO-31 renal, 58.1%; in the assay on ACHN renal it was 54.9%; in the assay with CAKI-1 renal, 38.8%. For the same molecule, the growth in the assay on A498 renal was 50.6%; in the assay on CCRF-CEM leukemia, 34.5%; with MOLT-4 leukemia, 29%; in the assay on SR leukemia, 28.1%; in the assay on RPMI-8226 leukemia, 81.7%; in the assay with OVCAR-8 ovarian, 51.2%. Further, the growth with OVCAR-5 ovarian was 92.3%; in the assay with OVCAR-4 ovarian, 78.5%; with SK-OV-3 ovarian, 47.5%; in the assay with IGROV1 ovarian, 24.6%; with OVCAR-3 ovarian, -10.7% (active); in the assay with HS 578T breast, 48.4%. In addition, the growth with NCI/ADR-RES ovarian is 11.1%.
Take `O=C(N/N=C/c1ccc(Cl)cc1)c1ccccc1Nc1cccc(C(F)(F)F)c1`: the growth in the assay on SK-MEL-2 melanoma is 70.6%; with EKVX NSCLC, 66.6%; in the assay on SN12C renal, 91.3%; in the assay with UO-31 renal it was 40.8%; in the assay on ACHN renal, 102%; in the assay on CAKI-1 renal it was 86%. Further, the growth in the assay with A498 renal was -13.2% (active); in the assay on CCRF-CEM leukemia it was 69.7%; in the assay with MOLT-4 leukemia, 74.2%; in the assay with SR leukemia, 45.7%; with RPMI-8226 leukemia, 82%; in the assay on OVCAR-8 ovarian it was 80.3%. Besides, the growth in the assay with OVCAR-5 ovarian was 96.9%; with OVCAR-4 ovarian, 74.8%; in the assay with SK-OV-3 ovarian, 84.9%; in the assay with IGROV1 ovarian, 59.3%; in the assay with OVCAR-3 ovarian, 60.3%; in the assay with HS 578T breast it was 61.7%. Besides, the growth in the assay on NCI/ADR-RES ovarian was 88.8%.
